Source: PubChem BioAssay (National Center for Advancing Translational Sciences (NCATS))
The entries come from a sample that favours hits as a whole.
Vaccinia Venus: qHTS for Stage-Specific Inhibitors of Vaccinia Orthopoxvirus: Venus Reporter Primary qHTS; Vaccinia virus Venus reporter expression, fluorescence; Potency, µM (highest dose often 36.5 µM), for inactives: at the top dose activity change, negative = inhibition, hits mostly inhibitors; 330,000 compounds, 0.46% hits; calls by dose curve; tested in A549 cells; further: potency means the concentration at half of the fitted maximal effect; on the % scale 0 is the no-effect control and ±100 the full control effect; nearly all actives have a fitted effect of over 30% in size
Vaccinia mCherry: qHTS for Stage-Specific Inhibitors of Vaccinia Orthopoxvirus: mCherry Reporter Primary qHTS. 310,000 compounds, 0.63% hits. Vaccinia virus mCherry reporter infection, fluorescence. Potency, µM (series often up to 36.5 µM), for inactives: at the top dose activity change, negative = inhibition, hits mostly inhibitors. AID 720579, 2013; calls by dose curve; tested in A549 cells; further: potency means the concentration at half of the fitted maximal effect; on the % scale 0 is the no-effect control and ±100 the full control effect; nearly all actives have a fitted effect of over 35% in size
Marburg entry inh: qHTS for inhibitors of binding or entry into cells for Marburg Virus; Marburg virus pseudotyped entry inhibition, cell reporter; AID 540276, 2011; 300,000 compounds, 1.8% hits; Potency, µM (titrated, usually from 37.8 µM), without a hit: at the highest dose activity change, negative = inhibition, usual class: inhibitors; calls by dose curve; tested in HEK293 cells; further: potency means the concentration at half of the fitted maximal effect; on the % scale 0 is the no-effect control and ±100 the full control effect
Shiga inhibitor: A qHTS for Small Molecule Inhibitors of Shiga Toxin; Vero cells, Shiga toxin protein synthesis inhibition reporter; inhibition, % at 38.7 µM; 290,000 compounds, 9.2% hits; AID 2315, 2010; in the data active means inhibition mostly above about 28%, no sharp cut-off; inactive means mostly below about 43%; further: 0% is about no effect
Cycloheximide cs: Cycloheximide Counterscreen for Small Molecule Inhibitors of Shiga Toxin; cell reporter, cycloheximide protein synthesis inhibition counterscreen; max response, %; 300,000 compounds, 12% hits; AID 2314, 2010; in the data active means max response mostly above about 13%, no sharp cut-off; inactive means mostly below about 14%; further: read at 38.3 µM for the half of the compounds with a filed dose; 0% is about no effect
Lassa entry inh: qHTS for Inhibitors of binding or entry into cells for Lassa Virus | Lassa virus pseudotype entry inhibition, cell reporter | Potency, µM (top dose mostly 37.9 µM), for the others: top-dose activity change, negative = inhibition, most hits filed as inhibitors | 300,000 compounds, 1.2% hits | AID 540256, 2011; calls by dose curve; tested in HEK293 cells; further: potency means the concentration at half of the fitted maximal effect; on the % scale 0 is the no-effect control and ±100 the full control effect; nearly all actives have a fitted effect of over 50% in size
The depositor's hits bear a star; i = inactive; u = inconclusive; x = no result given; + = active, no number; [ ] = remark or other dose.

SMILES | Vaccinia Venus | Vaccinia mCherry | Marburg entry inh | Shiga inhibitor | Cycloheximide cs | Lassa entry inh
CCc1ccc(-n2c(=O)c3c4c(sc3n(CC(=O)N3CCC(C)CC3)c2=O)CCC4)cc1 | -6% | 3% | 16%[46.1 µM] | x | x | 2%[46.1 µM]
COc1cccc(-c2cc(C(=O)N3CCOCC3)no2)c1 | -2% | -3% | 10µM* | 41 | 40* | -21%[46.1 µM]
COc1ccccc1NC(CC(=O)c1ccccc1)C(=O)OCC(=O)c1ccc(C)c(C)c1 (centres undefined) | 0% | -8% | -28% | 37* | 40* | u
CCc1cc(/C(Cc2csc(C)n2)=N/O)c(O)cc1O | u | x | u | -24 | -2 | u
COc1ccccc1N1CCN(C(=O)c2oc3ccccc3c2N)CC1 | -3% | -13% | u | x | x | x
C=C(C)C(=O)Nc1ccc2c(c1)OCCOCCOCCO2 | -17% | i | 11µM* | -7 | -3 | -5%[46.1 µM]
CCOc1ccc2oc(=O)cc(CN3CCN(c4ccc(Cl)cc4)CC3)c2c1 | -9% | -10% | -24%[46.1 µM] | x | x | u
Cc1cccc(Cn2ccc(NC(=O)c3cccnc3)n2)c1 | x | x | x | 5 | 3 | x
O=C(Nc1cc(C(F)(F)F)ccc1Cl)c1cc(-c2ccc3c(c2)OCCO3)on1 | -10% | -16% | 0%[46.1 µM] | x | x | -2%[46.1 µM]
Nc1c2c(nc3ccc(Br)cc13)N(c1ccccc1)CC2 | -10% | -1% | 1% | 34 | 13 | 7%
CC(C)[C@H](NC(N)=O)C(=O)Nc1cccc(S(=O)(=O)NC2=NCCCCC2)c1 | -14% | i | 15% | x | x | 1%
N#C/C(=C/c1ccc([N+](=O)[O-])cc1)C(N)=O | -13% | i | -2% | -9 | -3 | -9%
COC(=O)c1coc(-c2ccc(C)cc2)c1C(=O)OC | -20% | x | 27% | 66* | 39* | u
Clc1ccc(-c2csc(N3CCN(c4ccccc4)CC3)n2)cc1 | -8% | x | 2% | 7 | -4 | 3%
Cc1c(O)c2c3c(cccc3c1O)C(=O)N(c1ccccc1)C2=O | 12% | -27% | -38% | -6 | -3 | -17%
COCCn1c(/C=C/c2ccccc2)nc2ccccc21 | -24% | -14% | 10µM* | 68* | 33* | u
COC(=O)c1cc(NC(=O)c2ccc(-c3ccc(Cl)cc3Cl)o2)cc(C(=O)OC)c1 | -6% | -11% | x | x | x | -9%[46.1 µM]
CC1=NN(c2ccccc2)C(=O)/C1=C/c1c(O)n(-c2ccc(F)c(Cl)c2)[nH]c1=O | -23% | -24% | u | 19 | 17* | 20%
CCN(C(=O)c1cccs1)c1nnc(-c2ccncc2)s1 | -7% | -4% | -19%[46.1 µM] | + | 16* | -8%
COc1ccc2cc3cc(C(=O)N4CCN(c5ccccc5)CC4)oc3nc2c1 | x | x | 11% | -10 | -6 | -10%
Cc1ccc(-c2nnc(-c3ccccc3Br)o2)cc1 | -6% | -13% | u | x | 38* | u
O=C(CCC1CCCN(C(=O)c2ccsc2)C1)N1CCN(c2ccccn2)CC1 (centres undefined) | x | x | x | -9 | -2 | x
Cc1ccc(-c2nnc(/C=C/c3ccccc3)o2)cc1 | -1% | -10% | u | 147* | 50* | u
Cc1cccc(CC(=O)Nc2sc(C(C)C)cc2C(=O)N2CCOCC2)c1 | -22% | -15% | -20% | 13 | -3 | -9%
OCCCCCN=c1cc(-c2ccccc2)oc2ccc(Cl)cc12 | u | -29% | u | 85* | 45* | u
SMILES | Vaccinia Venus | Vaccinia mCherry | Marburg entry inh | Shiga inhibitor | Cycloheximide cs | Lassa entry inh
CC(=O)Nc1ccc(N/C=C/C(=O)C(C)(C)C)cc1 | -9% | -24% | 6% | 39* | 18* | 19%[14.3 µM]
Cn1c(=O)c(C(=O)Nc2ccccc2S(N)(=O)=O)c(O)c2ccccc21 | 10% | -9% | x | 22 | 13* | x
Fc1cccc(Cc2noc(CN3CCCN(C4Cc5ccccc5C4)CC3)n2)c1 | 2% | -47% | 11µM* | 47 | 3 | 7%[46.1 µM]
O=C(Cc1csc(N2CCOCC2)n1)N/N=C/c1ccccc1C(=O)O | x | x | x | -4 | -3 | x
COCC(C)n1c(C)cc(C(=O)COC(=O)c2ccc3ncsc3c2)c1C (centres undefined) | 1% | -15% | 12% | 68* | 24* | -3%
CCC(=NCCc1c[nH]c2ccccc12)c1c(O)n(C)c(=O)n(C)c1=O | x | x | u | -21 | -4 | u
